Reference: a collection of fitness landscapes (doi:10.1126/science.1257360)
Over roughly 140,000 sequences, “enrichment ratio after two sorts for PhoP signalling” has its median near 0; the highest 2% begin near 11. The sample holds the highest values, similar sequences and a random draw of the others, so the mix is not that of the screen.

B1: PhoQ; a variant is named by its letters at X, in order, P23837 (parent)
chain: MKKLLRLFFPLSLRVRFLLATAAVVLVLSLAYGMVALIGYSVSFDKTTFRLLRGESNLFYTLAKWENNKLHVELPENIDKQSPTMTLIYDENGQLLWAQRDVPWLMKMIQPDWLKSNGFHEIEADVNDTSLLLSGDHSIQQQLQEVREDDDDAEMTHSVAVNVYPATSRMPKLTIVVVDTIPVELKSSYMVWSWFIYVLSANLLLVIPLLWVAAWWSLRPIEALAKEVRELEEHNRELLNPATTRELTSLVRNLNRLLKSERERYDKYRTTLTDLTHSLKTPLXXLQXXLRSLRSEKMSVSDAEPVMLEQISRISQQIGYYLHRASMRGGTLLSRELHPVAPLLDNLTSALNKVYQRKGVNISLDISPEISFVGEQNDFVEVMGNVLDNACKYCLEFVEISARQTDEHLYIVVEDDGPGIPLSKREVIFDRGQRVDTLRPGQGVGLAVAREITEQYEGKIVAGESMLGGARMEVIFGRQHSAPKDE

Variants of: B1
Assay: enrichment ratio after two sorts for PhoP signalling (ratio (wild type AVST 3.29)); higher = more functional
Conditions: with PhoP (E. coli)

| Variant | enrichment ratio |
| --- | --- |
| VMTR | ≤ 0.25 |
| STQS | ≤ 0.25 |
| KTAN | ≤ 0.25 |
| DFLN | ≤ 0.25 |
| NTCK | ≤ 0.25 |
| QLKF | ≤ 0.25 |
| TVQG | 14.6 |
| TFQG | 12.3 |
| TLQG | 11.8 |
| GGQG | ≤ 0.25 |
| PFQG | ≤ 0.25 |
| TGQG | 15.7 |
| PLQG | ≤ 0.25 |
| NVQG | ≤ 0.25 |
| PVQG | ≤ 0.25 |
| NFQG | ≤ 0.25 |
| RGQG | ≤ 0.25 |
| KAQG | ≤ 0.25 |
| VFKH | ≤ 0.25 |
| NHHA | ≤ 0.25 |
| ILFN | ≤ 0.25 |
| FTCA | ≤ 0.25 |
| STNQ | 1.23 |
| FWKT | ≤ 0.25 |

| Variant | enrichment ratio |
| --- | --- |
| LMTM | ≤ 0.25 |
| TMQG | 11.9 |
| EMQG | ≤ 0.25 |
| HAQG | ≤ 0.25 |
| TITY | ≤ 0.25 |
| ITAM | 0.308 |
| TQAM | 25.5 |
| SLAT | ≤ 0.25 |
| SQAT | 12.5 |
| NQAM | ≤ 0.25 |
| SFAT | ≤ 0.25 |
| TTAM | 17.5 |
| SNCK | 0.609 |
| SNWM | ≤ 0.25 |
| SNAM | 13.5 |
| GTAM | ≤ 0.25 |
| FQAM | ≤ 0.25 |
| EQWF | ≤ 0.25 |
| TQKS | ≤ 0.25 |
| TDDA | ≤ 0.25 |
| HGKC | ≤ 0.25 |
| ILFG | ≤ 0.25 |
| YTAM | ≤ 0.25 |
| STAM | 12.1 |

| Variant | enrichment ratio |
| --- | --- |
| SQAM | 21.4 |
| WQAM | ≤ 0.25 |
| SPAM | ≤ 0.25 |
| SFAM | ≤ 0.25 |
| SERM | ≤ 0.25 |
| SEAM | 15.9 |
| RSGP | ≤ 0.25 |
| ILCM | ≤ 0.25 |
| CSYF | ≤ 0.25 |
| EGPL | ≤ 0.25 |
| STKG | ≤ 0.25 |
| TAEP | 0.518 |
| VSNR | ≤ 0.25 |
| SPLN | ≤ 0.25 |
| KYLN | ≤ 0.25 |
| GGCN | 0.54 |
| AKLN | 14 |
| AILN | 4.12 |
| TGCN | 42.2 |
| TKLN | 8.35 |
| YTLN | 8.58 |
| RGCN | ≤ 0.25 |
| TTLN | 23.9 |
| STLN | 14.8 |

| Variant | enrichment ratio |
| --- | --- |
| ITLN | 1.49 |
| AGQV | ≤ 0.25 |
| QSKK | ≤ 0.25 |
| HWTI | ≤ 0.25 |
| QAFH | 9.93 |
| QFDR | ≤ 0.25 |
| QGQP | ≤ 0.25 |
| LKDC | ≤ 0.25 |
| PWTA | ≤ 0.25 |
| LSFA | ≤ 0.25 |
| YDML | ≤ 0.25 |
| AICN | 18.7 |
| ATCN | 3.42 |
| AWCN | ≤ 0.25 |
| AHCN | ≤ 0.25 |
| NICN | ≤ 0.25 |
| NVCN | ≤ 0.25 |
| ATQN | ≤ 0.25 |
| RICN | ≤ 0.25 |
| SPCN | ≤ 0.25 |
| ATLN | 17.9 |
| TVCN | 26.1 |
| ADCN | 11.5 |
| CTFI | 9.39 |

| Variant | enrichment ratio |
| --- | --- |
| DTFW | ≤ 0.25 |
| LRFL | ≤ 0.25 |
| IIPK | ≤ 0.25 |
| EKLK | ≤ 0.25 |
| QVPD | ≤ 0.25 |
| ENFI | ≤ 0.25 |
| QKFY | ≤ 0.25 |
| SGCK | 8.85 |
| ASLN | 9.05 |
| TDCN | 15.7 |
| ANCN | 33 |
| ASCN | 15.3 |
| ANLN | 8.47 |
| HWCN | ≤ 0.25 |
| VRCN | ≤ 0.25 |
| SGLN | 10.9 |
| SGCN | 11.5 |
| LTCN | ≤ 0.25 |
| KDCN | ≤ 0.25 |
| MIMG | ≤ 0.25 |
| MYAM | ≤ 0.25 |
| RCLW | ≤ 0.25 |
| SMWE | ≤ 0.25 |
| ALQI | ≤ 0.25 |

| Variant | enrichment ratio |
| --- | --- |
| PLLC | ≤ 0.25 |
| MISF | 3.65 |
| AACN | 12.7 |
| AALN | 8.23 |
| YTCN | ≤ 0.25 |
| TTCN | 11.9 |
| LWCN | ≤ 0.25 |
| KACN | ≤ 0.25 |
| KGPM | ≤ 0.25 |
| SMIS | ≤ 0.25 |
| TEVI | 12.8 |
| MMVI | ≤ 0.25 |
| MCVI | ≤ 0.25 |
| TEND | 23.1 |
| NENM | ≤ 0.25 |
| MEVI | 18.2 |
| MENM | ≤ 0.25 |
| TEVA | 6.58 |
| NEVI | 4.98 |
| TEGD | ≤ 0.25 |
| TEYD | ≤ 0.25 |
| TENM | 15.7 |
| ESVY | ≤ 0.25 |
| NGGL | ≤ 0.25 |

| Variant | enrichment ratio |
| --- | --- |
| LFQL | ≤ 0.25 |
| KSDP | ≤ 0.25 |
| FMMA | ≤ 0.25 |
| TENL | 6.63 |
| TENY | 11.3 |
| TENS | 8.17 |
| PRSQ | ≤ 0.25 |
| TGHK | ≤ 0.25 |
| FSEI | ≤ 0.25 |
| AAMG | 9.84 |
| SRST | ≤ 0.25 |
| QEST | 1.97 |
| NEST | 3.45 |
| YEST | 12.8 |
| SQST | 6.97 |
| SEST | 18.4 |
| FTST | ≤ 0.25 |
| TEST | 23.4 |
| YTST | ≤ 0.25 |
| PLIK | ≤ 0.25 |
| AQAT | 5.01 |
| SLNT | ≤ 0.25 |
| FKYM | ≤ 0.25 |
| KASH | ≤ 0.25 |

| Variant | enrichment ratio |
| --- | --- |
| HFAH | ≤ 0.25 |
| TASH | 11.7 |
| TAKH | ≤ 0.25 |
| TANH | ≤ 0.25 |
| TAAH | 19.2 |
| YMQV | ≤ 0.25 |
| FCDV | ≤ 0.25 |
| TIWI | ≤ 0.25 |
| TIWS | 15.7 |
| TINR | 15.4 |
| TIYI | 4.29 |
| WINR | ≤ 0.25 |
| TIRA | ≤ 0.25 |
| RINR | ≤ 0.25 |
| AIQI | 0.475 |
| TITS | 15.9 |
| TIQI | 12.3 |
| RIQI | ≤ 0.25 |
| TIRM | 5.12 |
| KTHN | ≤ 0.25 |
| SPNA | ≤ 0.25 |
| NRQT | ≤ 0.25 |
| APHK | ≤ 0.25 |
| IMQV | ≤ 0.25 |

| Variant | enrichment ratio |
| --- | --- |
| LPRC | ≤ 0.25 |
| EVLG | ≤ 0.25 |
| TISS | 11.9 |
| WISS | ≤ 0.25 |
| RINN | ≤ 0.25 |
| RISC | ≤ 0.25 |
| TIEG | 11.8 |
| WISC | ≤ 0.25 |
| TINN | 12.6 |
| TINL | 9.31 |
| PSEG | ≤ 0.25 |
| TISC | 15 |
| TISA | 10.6 |
| TIMG | 3.15 |
| WFHG | ≤ 0.25 |
| MFFV | ≤ 0.25 |
| SPGL | ≤ 0.25 |
| VISE | ≤ 0.25 |
| FCRN | ≤ 0.25 |
| TIQH | 12.6 |
| TIQN | 5.05 |
| RIAN | ≤ 0.25 |
| TIDV | ≤ 0.25 |
| TIWV | ≤ 0.25 |

| Variant | enrichment ratio |
| --- | --- |
| TIFI | 0.264 |
| TITV | 15.1 |
| TIMV | 1.5 |
| TIYV | 16.6 |
| TIAN | 19.6 |
| TIKH | ≤ 0.25 |
| WITV | ≤ 0.25 |
| PPYV | ≤ 0.25 |
| EETS | ≤ 0.25 |
| VSPI | ≤ 0.25 |
| TIQQ | 16.4 |
| TIAD | ≤ 0.25 |
| TIFA | ≤ 0.25 |
| TIFP | ≤ 0.25 |
| TIGS | 15 |
| TIQP | ≤ 0.25 |
| TIAA | 12 |
| TITC | 12.2 |
| TINK | 7.27 |
| TIFC | ≤ 0.25 |
| TIVK | ≤ 0.25 |
| AIAA | 9.24 |
| AMHL | ≤ 0.25 |
| PQHY | ≤ 0.25 |

| Variant | enrichment ratio |
| --- | --- |
| EMES | ≤ 0.25 |
| LHSI | ≤ 0.25 |
| LTDV | ≤ 0.25 |
| PMYR | ≤ 0.25 |
| LERK | ≤ 0.25 |
| TIGD | 11.6 |
| TIMD | ≤ 0.25 |
| TITD | ≤ 0.25 |
| TIEH | 27.9 |
| TITH | 1.26 |
| RIEH | ≤ 0.25 |
| TIQR | 16 |
| TIGR | 5.97 |
| TINH | 34.4 |
| TIRI | 2.01 |
| WIQR | ≤ 0.25 |
| TINT | 4.95 |
| FADQ | ≤ 0.25 |
| MASY | ≤ 0.25 |
| PWSE | ≤ 0.25 |
| ECDR | ≤ 0.25 |
| AKEC | ≤ 0.25 |
| PVAT | ≤ 0.25 |
| YHSV | ≤ 0.25 |

| Variant | enrichment ratio |
| --- | --- |
| GNSV | 8.29 |
| MGSV | 15.6 |
| MGSK | ≤ 0.25 |
| RGSV | ≤ 0.25 |
| NGSV | ≤ 0.25 |
| GISV | 11.2 |
| MGWR | ≤ 0.25 |
| GGSV | 23.9 |
| GIMV | 2.38 |
| TGSV | 17.2 |
| NISV | 3.96 |
| YIFP | ≤ 0.25 |
| IYDW | ≤ 0.25 |
| LKWY | ≤ 0.25 |
| FTWQ | ≤ 0.25 |
| GANW | ≤ 0.25 |
| GAMV | ≤ 0.25 |
| GEMI | 84 |
| GAMI | 18.9 |
| GEMS | 4.64 |
| GEMD | ≤ 0.25 |
| HTQK | ≤ 0.25 |
| QEKV | ≤ 0.25 |
| MKDS | ≤ 0.25 |

| Variant | enrichment ratio |
| --- | --- |
| VMDC | ≤ 0.25 |
| HYLA | ≤ 0.25 |
| SGAI | 12.3 |
| KSAI | ≤ 0.25 |
| SHAI | ≤ 0.25 |
| THAI | 14.8 |
| RGAI | ≤ 0.25 |
| SGKR | ≤ 0.25 |
| TGAI | 12.3 |
| NSAI | 0.375 |
| NHAI | ≤ 0.25 |
| CFAI | ≤ 0.25 |
| TSAI | 16.9 |
| SGAT | 5.6 |
| HRPD | ≤ 0.25 |
| FYDW | ≤ 0.25 |
| TKHK | ≤ 0.25 |
| AFWS | ≤ 0.25 |
